High-throughput results from PubChem BioAssay.
Most compounds without a hit are left out; they make up all but 7.5% or so of the library.
TSHR antagonist: antagonists of human thyroid stimulating hormone receptor | TSHR-expressing cells, TSH-stimulated cAMP HTRF, 2 h; hits give low values | P16473 | 330,000 tested, 0.2% active | activity change, negative = inhibition, % at 11.5 µM;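 active = activity change below a set negative limit, meaning inhibition stronger than a set level, cut at about -70% in these data; inconclusive = activity change between two set negative limits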
Target sequence (P16473 whole entry, looked up): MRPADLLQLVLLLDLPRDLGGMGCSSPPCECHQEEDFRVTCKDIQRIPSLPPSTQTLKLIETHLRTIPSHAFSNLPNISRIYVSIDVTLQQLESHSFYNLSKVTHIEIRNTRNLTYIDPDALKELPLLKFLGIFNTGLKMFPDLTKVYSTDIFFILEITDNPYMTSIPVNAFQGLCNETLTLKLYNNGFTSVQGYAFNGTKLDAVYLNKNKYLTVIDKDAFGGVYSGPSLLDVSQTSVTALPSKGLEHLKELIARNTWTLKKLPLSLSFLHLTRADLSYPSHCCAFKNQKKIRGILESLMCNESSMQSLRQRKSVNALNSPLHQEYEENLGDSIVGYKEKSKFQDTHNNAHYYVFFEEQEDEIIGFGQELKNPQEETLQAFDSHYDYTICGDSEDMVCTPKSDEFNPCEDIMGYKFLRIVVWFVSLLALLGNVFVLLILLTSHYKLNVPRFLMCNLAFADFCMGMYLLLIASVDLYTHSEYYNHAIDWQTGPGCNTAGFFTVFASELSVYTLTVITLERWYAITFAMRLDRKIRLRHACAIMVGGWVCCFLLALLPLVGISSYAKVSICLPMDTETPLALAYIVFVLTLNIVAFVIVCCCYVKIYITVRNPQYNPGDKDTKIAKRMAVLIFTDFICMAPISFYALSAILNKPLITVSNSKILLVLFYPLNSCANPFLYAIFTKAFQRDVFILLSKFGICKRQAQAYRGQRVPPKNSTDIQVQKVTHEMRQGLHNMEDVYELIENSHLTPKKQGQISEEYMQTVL
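Inhibition of cAMP made by TSHR-expressing cells under TSH stimulation (4nM final, EC80; 2 h, 37 deg C) is quantified with a one-step lysis HTRF kit, anti-cAMP cryptate versus cAMP-d2.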
B2AR arrestin: beta2AR (human) beta-arrestin recruitment activity. P07550. beta-arrestin recruitment to beta2AR, cell-based reporter. Potency, µM (series often up to 46.1 µM), for inactives: at the highest dose activation, hits mostly activators. 330,000 tested, 0.02% active. AID 492947;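 note: potency is the fitted concentration of half-maximal effect; 0% = DMSO controls and full agonism = EC100 isoproterenol or metaproterenol; nearly all actives have a fitted effect of over 65% in size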
Gal4-VP16 FLuc: Gal4-VP16 reporter inhibition counter-screen; Drosophila S2 Gal4-VP16 UAS-luciferase, luminescence, 20 h; Potency, µM (series often up to 53.6 µM), for the others: at the top dose activity, negative = inhibition, usual class: inhibitors; 310,000 tested, 3.5% active; AID 2546;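 note: Gal4-VP16 expression switched on by copper sulfate through the metallothionein promoter; potency is the fitted concentration of half-maximal effect; nearly all actives have a fitted effect of over 50% in size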
ELG1 repair inh: blocks ELG1-dependent DNA repair in HEK293T cells. HEK293T ELG1-luciferase reporter, luminescence, 16 h; DNA damage induced by 5-fluorouridine. Potency, µM (top dose mostly 46.1 µM), for the others: at the top dose activity change, negative = inhibition, most hits filed as inhibitors. 330,000 tested, 2.3% active; note: potency is the fitted concentration of half-maximal effect; nearly all actives have a fitted effect of over 55% in size
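Cells (2,000 per well) received 5-fluorouridine plus test compound or DMSO and were incubated 16 hr at 37 °C, 5% CO2. Luciferase activity was read by luminescence 30 min after ONE-Glo addition; signal suppression marked inhibition of damage-induced ELG1 function.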
RORgamma inh: blocks mouse ROR gamma transcriptional activity | P51450 | Drosophila S2 Gal4-RORgamma UAS-luciferase reporter, 20 h | Potency, µM (doses to about 53.6 µM), for the others: at the top dose activity change, negative = inhibition, usual class: inhibitors | 310,000 tested, 5.4% active | AID 2551; note: potency is the fitted concentration of half-maximal effect; nearly all actives have a fitted effect of over 60% in size
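ROR gamma transcriptional activity was tracked as Gal4-UAS luciferase output in stably transfected Drosophila Schneider cells, with compound added 1 hr before 700 uM copper sulfate induction and a 20 hr ambient-temperature incubation.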
Numbers without * were called inactive; ? = inconclusive; . = no result given; [ ] = dose if it differs, or a comment. Unless noted, calls come from the whole dose curve; as a rule, active = well fitted curve in the direction sought with a large enough effect; inconclusive = small, poorly fitted or top-dose-only effect, or another doubt; inactive = no such curve, though single readings can be large; an effect the other way counts as inactive or inconclusive. Unless noted, % is set by controls: 0 for no effect and ±100 for the full control effect.

SMILES	TSHR antagonist	B2AR arrestin	Gal4-VP16 FLuc	ELG1 repair inh	RORgamma inh
Cc1ccccc1NC(=S)Nc1ccc2[nH]c(=O)[nH]c2c1	-10	0%	1%	2%	-28%
COc1ccccc1NC(=O)N(Cc1ccco1)Cc1cc2cc(C)cc(C)c2[nH]c1=O	3	0%	1%	18µM*	?
Cc1ccc(-c2cnc3cc(C)nn3c2)cc1	-8	0%	13µM*	?	11µM*
CCN(CC)S(=O)(=O)c1ccc(N)cc1	6	-1%	-2%	?	-5%
COC(=O)CC1c2ccccc2C=C(C2CC2)N1C(=O)OC (centres undefined)	.	.	-6%	.	2%
Cc1ccccc1NC(=S)NC(=O)CCc1ccccc1	-2	1%	-10%	0%	19%
O=C(N/N=C/c1cccs1)c1cc(C2CC2)nc2ccccc12	-3	-1%	18µM*	-7%	10µM*
Cc1nc(C(=O)NNC(=O)c2ccccc2)c(C(F)(F)F)o1	-3	-1%	-4%	?	11µM*
C=CCn1c(COc2cccc(C)c2C)nnc1SCC(=O)N1CCN(c2ccccc2)CC1	-7	-1%	?	21µM*	?
Cc1occc1C(=O)N/N=C/c1c(O)ccc2ccccc12	8	0%	18µM*	?	4µM*
COc1ccc(OC)c(/C(O)=C/C(=O)C(=O)Nc2cc(C)cc(C)c2)c1	-2	0%	18µM*	?	2.5µM*
CCNC(=O)c1ccc(C2SCC(=O)N2CCc2ccccc2)cc1 (centres undefined)	5	0%	-2%	-8%	29%
O=C(Nc1sc2c(c1-c1nc3ccccc3[nH]1)CCCC2)C1CCCC1	0	0%	-10%	?	10µM*
CN1C(=O)C(C)(C)c2cc(S(=O)(=O)N3CCCC3C(=O)NCc3ccc(F)cc3)ccc21 (centres undefined)	0	0%	-2%	2%	0%
CNC(=S)N/N=C(\C)c1ccc(N2CCOCC2)cc1	-8	?	?	?	7.9µM*
CCn1c(SCC(=O)Nc2nc(C)cs2)nnc1-c1ccoc1C	-2	0%	16%	?	15%
CCCCCCCC(=O)N/N=C(\C)c1ccc(N)cc1	-4	0%	-15%	3%	19%
O=C(CCN1CCOCC1)Nc1ccc(Cl)cc1	-4	0%	4%	3%	-1%
COc1ccc2c(c1)O[C@@H](c1ccc3c(c1)OCO3)[C@H](OC(=O)NS(=O)(=O)c1ccc(F)cc1)C2=O	.	.	10%	.	5%
O=C(c1csnn1)N1CCC2(CCCN(c3ccc(-c4ccccc4)cc3)C2)CC1	.	.	12%	.	14%
CC1(C(=O)CSc2n[nH]c(-c3ccccc3Cl)n2)CCC(=O)O1 (centres undefined)	-2	0%	2%	13%	-14%
CC1CN(c2nc(-c3ccccc3)nc3ccccc23)CC(C)O1 (centres undefined)	32	0%	-2%	13µM*	-30%
O=C(NN1CCOCC1)c1cc(-c2cccs2)nc2ccccc12	17	0%	-16%	-11%	0%
O=C1CN(C(=O)Cn2ncc(Cl)c(Cl)c2=O)c2ccccc2N1	-9	0%	?	?	11µM*
CCc1ccc(N2CC(C(=O)N/N=C/c3cc([N+](=O)[O-])ccc3O)CC2=O)cc1 (centres undefined)	-8	0%	10µM*	?	4.5µM*
SMILES	TSHR antagonist	B2AR arrestin	Gal4-VP16 FLuc	ELG1 repair inh	RORgamma inh
Cc1ccc(C)c(NC(=O)CCOc2ccccc2)c1	16	0%	0%	-18%	17%
COc1ccc(O[C@H]2C=C[C@@H](c3ccccc3)O[C@@H]2COC(=O)CC/C(C)=N/O[C@H](C)c2cn([C@@H]3COC[C@H]3O)nn2)cc1	-7	-1%	-3%	26µM*	?
COc1ccc(-c2cc(N)n(S(=O)(=O)c3c(F)c(F)c(F)c(F)c3F)n2)cc1OC	-11	0%	7.1µM*	23µM*	?
Cc1c(C(=O)N2CCCC2)oc2c1-c1nn(CC(=O)NCCCOC(C)C)cc1CC2	2	-1%	0%	?	3%
FC(F)(F)c1ccc(CN2C[C@@H]3C(c4ccc(C(F)(F)F)cc4)C4(c5ccccc5)CC3(C4)[C@H]2c2ccccc2)cc1 (some centres undefined)	.	.	7%	.	-21%
COc1ccc(NS(=O)(=O)c2ccc(-c3coc(C)n3)cc2)cc1OC	-27	0%	1.4µM*	0.41µM*	?
CCOc1ccccc1NC(=O)c1nc(S(=O)(=O)Cc2ccccc2)ncc1Cl	-75*	0%	4.5µM*	?	10µM*
COc1cccc(C2=Nn3c(nnc3-c3ccccc3OC)SC2)c1	.	.	5%	.	?
COc1ccc(NC(=O)Cn2nc(C(=O)O)c3ccccc3c2=O)cc1OC	-3	0%	4%	7%	-16%
Cc1ccc(S(=O)(=O)NC(CC(C)C)C(=O)NCC(C)(C)N2CCOCC2)cc1 (centres undefined)	12	0%	.	9%	.
O=C(CCSc1ccc(Cl)cc1)N1CCN(S(=O)(=O)c2ccccc2)CC1	-17	0%	.	?	.
CCOC(=O)C1=C(C)Nc2nc3ccccc3n2C1c1ccccc1 (centres undefined)	14	0%	5%	6%	-21%
Cc1ccc2nc(C)/c(=N\O)c(C)nc2c1	-25	0%	-2%	?	11µM*
CN(C(=O)COC(=O)Cn1cnc2ccccc21)C1CCCCC1	-20	0%	.	-13%	.
CC(C)Cc1nnc(NC(=O)C2CC(=O)N(c3ccc4c(c3)OCCO4)C2)s1 (centres undefined)	-1	0%	.	-27%	.
NC(=O)c1ccccc1NC(=O)CN1CCN(Cc2ccc(Cl)cc2Cl)CC1	8	1%	-25%	10µM*	?
CCN(CC)CCOC(=O)c1ccc(NC(=O)CCCN2C(=O)/C(=C/c3cccs3)SC2=S)cc1	18	0%	11µM*	12%	22µM*
CC(Cc1cccs1)NC(=O)Nc1ccc([N+](=O)[O-])cc1 (centres undefined)	-27	0%	15%	-8%	?
CC(=O)N1CCc2cc(Br)cc(S(=O)(=O)N3CCC(C(=O)O)CC3)c21	-106*	0%	-5%	21%	-4%
